# Where “and” joins values, the source holds several entries; their conditions need not be identical. Equal values may be shown once. Inconclusive results are not listed. Calls of active or inactive are those of the source. The calls were made as follows, unless noted: active = hit-call score of the fitted dose curve at least 0.9, where 1 is the maximum; inactive = score below 0.9.
# Experiments:
# [1] = read-out: Interleukin-8 (IL8), CXCL8 (gene 3576); test: BSK_BE3C_IL8: BioMAP Diversity Plus: BE3C Assay for Interleukin-8 (IL8) Biomarker Activity (AID 2284280); details: primary human bronchial epithelial cells
# Summary of the method: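 IL-8 signal gain, normalised to DMSO vehicle, was scored after a 24 h chemical exposure of primary human bronchial epithelial cells, with detection by ELISA.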
# [2] = read-out: Epidermal growth factor receptor (EGFR), EGFR (gene 1956); test: BSK_BE3C_EGFR: BioMAP Diversity Plus: BE3C Assay for Epidermal growth factor receptor (EGFR) Biomarker Activity (AID 2284281); details: primary human bronchial epithelial cells
# Summary of the method: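 Compound is added to human bronchial epithelial cells, cells incubate 24 h, then EGFR is detected by ELISA. Values reflect positive-direction fitting relative to DMSO.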
# [3] = read-out: Matrix Metallopeptidase 9 (MMP9), MMP9 (gene 4318); test: BSK_BE3C_MMP9: BioMAP Diversity Plus: BE3C Assay for Matrix Metallopeptidase 9 (MMP9) Biomarker Activity (AID 2284283); details: primary human bronchial epithelial cells
# Summary of the method: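 Human primary bronchial epithelial cells in the BE3C system were dosed with compound for 24 h. MMP-9 was measured by ELISA, and the positive-direction response was fitted relative to DMSO as baseline. Parallel SRB staining gauged cytotoxicity.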
# [4] = read-out: Plasminogen activator inhibitor-1 (PAI1), SERPINE1 (gene 5054); test: BSK_CASM3C_PAI1: BioMAP Diversity Plus: CASM3C Assay for Plasminogen activator inhibitor-1 (PAI1) Biomarker Activity (AID 2284284); details: primary human coronary artery smooth muscle cells;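 also: PAI-1 protein level measured by ELISA 24 h after dosing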
# [5] = read-out: Monocyte Chemoattractant Protein-1 (MCP1), CCL2 (gene 6347); test: BSK_hDFCGF_MCP1: BioMAP Diversity Plus: hDFCGF Assay for Monocyte Chemoattractant Protein-1 (MCP1) Biomarker Activity (AID 2284285); details: primary human foreskin fibroblasts
# Summary of the method: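 Human foreskin fibroblasts (hDFCGF system) were exposed to compound and secreted MCP-1 was measured by ELISA after 24 hours. Activity was fitted relative to DMSO. Cytotoxicity was checked by SRB total-protein staining in parallel cultures.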
# [6] = read-out: Intercellular Adhesion Molecule 1 (ICAM1), ICAM1 (gene 3383); test: BSK_hDFCGF_ICAM1: BioMAP Diversity Plus: hDFCGF Assay for Intercellular Adhesion Molecule 1 (ICAM1) Biomarker Activity (AID 2284287); details: primary human foreskin fibroblasts
# Summary of the method: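 Primary human foreskin fibroblasts (hDFCGF system) dosed with chemical; ICAM-1 quantified by ELISA at 24 h relative to DMSO. Parallel SRB total-protein staining to assess overt cytotoxicity.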
# [7] = read-out: TIMP metallopeptidase inhibitor 2 (TIMP2), TIMP2 (gene 7077); test: BSK_hDFCGF_TIMP2: BioMAP Diversity Plus: hDFCGF Assay for TIMP metallopeptidase inhibitor 2 (TIMP2) Biomarker Activity (AID 2284289); details: primary human foreskin fibroblasts
# Summary of the method: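 Primary human foreskin fibroblasts in the hDFCGF system, dosed for 24 h; TIMP-2 level measured by ELISA, fitted in the positive direction against DMSO; cytotoxicity checked in parallel by sulforhodamine B total protein staining.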
# [8] = read-out: Thrombomodulin, THBD (gene 7056); test: BSK_LPS_Thrombomodulin: BioMAP Diversity Plus: LPS Assay for Thrombomodulin Biomarker Activity (AID 2284296); details: primary human HUVEC with PBMC
# Summary of the method: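 Human umbilical vein endothelial cells co-cultured with PBMC and stimulated with LPS; cell-surface thrombomodulin measured by ELISA 24 hours after compound. Gain or loss versus DMSO; cytotoxicity checked by SRB staining in parallel cultures.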
# [9] = read-out: CD69, CD69 (gene 969); test: BSK_LPS_CD69: BioMAP Diversity Plus: LPS Assay for CD69 Biomarker Activity (AID 2284303); details: primary human HUVEC with PBMC
# Summary of the method: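 Human umbilical vein endothelial cells co-cultured with PBMC under LPS stimulation, chemical exposure 24 h; cell-surface CD69 measured by ELISA and fitted in the positive direction versus DMSO.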
# [10] = test system: DIO1 (gene 1733); test: CCTE_GLTED_hDIO1: CCTE's human Deiodinase 1 (DIO1) Inhibition Assay, Great Lakes Toxicology and Ecology Division (GLTED) Lab (AID 2283987; active = hit-call score of the fitted dose curve at least 0.9, where 1 is the maximum;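 also: isolated human DIO1 enzyme in a cell-free setup rather than cells; enzyme activity read as free iodide liberated from substrate via Sandell-Kolthoff colorimetry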)
# Summary of the method: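 Cell-free human DIO1 enzyme was incubated with test chemical for 3 h, and iodide released from substrate was measured by Sandell-Kolthoff absorbance. Loss of signal versus DMSO baseline indicated inhibition; plates were run in triplicate.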
# [11] = test system: DIO2 (gene 1734); test: CCTE_GLTED_hDIO2: CCTE's human Deiodinase 2 (DIO2) Inhibition Assay, Great Lakes Toxicology and Ecology Division (GLTED) Lab (AID 2284050; active = hit-call score of the fitted dose curve at least 0.9, where 1 is the maximum)
# Summary of the method: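 In this cell-free test, chemicals are exposed to human deiodinase type 2 for 3 hours. Released iodide is determined spectrophotometrically via the Sandell-Kolthoff method, and signal loss relative to DMSO is fitted.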
# [12] = test system: DIO3 (gene 1735); test: CCTE_GLTED_hDIO3: CCTE's human Deiodinase 3 (DIO3) Inhibition Assay, Great Lakes Toxicology and Ecology Division (GLTED) Lab (AID 2284055; active = hit-call score of the fitted dose curve at least 0.9, where 1 is the maximum;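 also: potency is for inhibition seen as loss of released iodide signal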)
# Summary of the method: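 Enzyme activity is tracked as iodide release from substrate by recombinant human DIO3 over 3 h with chemical present. A second Sandell-Kolthoff step converts iodide to an absorbance signal, fitted relative to DMSO.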
# [13] = molecular target: Glucocorticoid receptor (Homo sapiens) (UniProt P04150); test: NVS_NR_hGR: NovaScreen (NVS) Nuclear Receptor Binding Assay for human Glucocorticoid Receptor (GR) (AID 2283363; active = hit-call score of the fitted dose curve at least 0.9, where 1 is the maximum;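 as to AC50: activity is loss of specific radioligand binding signal relative to DMSO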)
# Glucocorticoid receptor (Homo sapiens), sequence (P04150 whole entry, looked up): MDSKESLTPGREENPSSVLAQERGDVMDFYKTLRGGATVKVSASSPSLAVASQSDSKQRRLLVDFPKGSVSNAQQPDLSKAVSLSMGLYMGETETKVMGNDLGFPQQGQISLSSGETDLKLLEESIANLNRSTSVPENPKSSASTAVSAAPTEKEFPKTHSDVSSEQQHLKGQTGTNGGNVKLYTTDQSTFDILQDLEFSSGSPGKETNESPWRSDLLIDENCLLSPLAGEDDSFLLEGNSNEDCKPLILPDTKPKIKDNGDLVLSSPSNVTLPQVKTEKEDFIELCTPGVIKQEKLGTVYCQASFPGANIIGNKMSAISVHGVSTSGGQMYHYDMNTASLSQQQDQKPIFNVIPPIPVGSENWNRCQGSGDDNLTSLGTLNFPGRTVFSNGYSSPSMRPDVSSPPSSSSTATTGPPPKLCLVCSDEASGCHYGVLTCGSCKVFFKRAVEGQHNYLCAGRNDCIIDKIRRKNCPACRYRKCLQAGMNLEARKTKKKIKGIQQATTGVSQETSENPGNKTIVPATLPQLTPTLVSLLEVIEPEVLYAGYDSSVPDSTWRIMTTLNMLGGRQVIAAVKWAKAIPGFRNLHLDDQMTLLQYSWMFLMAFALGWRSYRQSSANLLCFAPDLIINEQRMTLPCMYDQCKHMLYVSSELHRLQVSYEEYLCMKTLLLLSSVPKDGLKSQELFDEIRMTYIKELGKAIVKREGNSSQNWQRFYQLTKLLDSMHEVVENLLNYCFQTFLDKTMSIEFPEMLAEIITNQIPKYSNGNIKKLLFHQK
# Summary of the method: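 Competitive displacement of a labelled ligand was measured on cell-free receptor preparations after 16 h exposure. Initial testing used 25 uM in duplicate with plate controls; confirmed actives went into concentration series.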
# [14] = molecular target: sheep Cyclooxygenase-2 (Cox2), PTGS2 (gene 443460) (UniProt P79208); test: NVS_ENZ_oCOX2: NovaScreen (NVS) Enzymatic Assay for sheep Cyclooxygenase-2 (Cox2) (AID 2283231; active = hit-call score of the fitted dose curve at least 0.9, where 1 is the maximum)
# sheep Cyclooxygenase-2 (Cox2), PTGS2 (gene 443460), sequence (P79208 whole entry, looked up): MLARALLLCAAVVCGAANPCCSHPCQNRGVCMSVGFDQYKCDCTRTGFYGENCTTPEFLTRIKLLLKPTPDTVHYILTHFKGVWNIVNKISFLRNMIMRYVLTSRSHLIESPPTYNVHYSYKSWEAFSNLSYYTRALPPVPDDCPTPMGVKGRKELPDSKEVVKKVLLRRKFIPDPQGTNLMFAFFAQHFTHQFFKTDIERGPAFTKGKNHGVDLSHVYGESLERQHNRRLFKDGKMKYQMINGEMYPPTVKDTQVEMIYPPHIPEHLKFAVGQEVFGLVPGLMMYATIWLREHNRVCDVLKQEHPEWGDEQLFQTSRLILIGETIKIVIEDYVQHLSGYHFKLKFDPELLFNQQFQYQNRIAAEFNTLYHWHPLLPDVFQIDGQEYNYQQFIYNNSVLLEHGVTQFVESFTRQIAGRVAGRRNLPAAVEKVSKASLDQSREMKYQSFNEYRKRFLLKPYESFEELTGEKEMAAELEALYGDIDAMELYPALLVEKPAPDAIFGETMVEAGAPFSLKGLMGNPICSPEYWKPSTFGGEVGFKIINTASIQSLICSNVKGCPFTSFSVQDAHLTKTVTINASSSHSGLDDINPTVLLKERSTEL
# Summary of the method: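 Colorimetric absorbance read-out of COX activity, taken 0.66 hour post-dosing, using native protein from sheep placenta. Single-concentration duplicate screen (25 uM), then singleton concentration-response up to 50 uM for actives.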
# [15] = CEETOX_H295R_ANDR: CeeTox H295R High-throughput Steroidogenesis Assay for Androstenedione (ANDR) (AID 2283436); details: actives raise or lower the signal
# Summary of the method: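 Read-out is androstenedione secreted into medium, measured by tandem mass spectrometry after liquid-liquid extraction. Cells were H295R, dosed for 48 h per modified OECD 456; activity fitted in both directions relative to DMSO.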
# [16] = CEETOX_H295R_TESTO: CeeTox H295R High-throughput Steroidogenesis Assay for Testosterone (TESTO) (AID 2283457); details: actives raise or lower the signal;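 as to AC50: cells exposed to chemicals for 48 h before medium collection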
# Summary of the method: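 H295R human adrenal cells in DMEM/F12 with ITS+ and Nu-Serum, exposed to chemicals for 48 h. Testosterone in medium measured by MTBE extraction, reverse-phase HPLC-MS/MS; bidirectional fit versus DMSO baseline. MTT viability checked in same wells.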
# [17] = IUF_NPC1b_proliferation_BrdU_72hr: Leibniz Research Institute for Environmental Medicine (IUF) 72-hour Neural Progenitor Cell Bromodeoxyuridine (BrdU) Proliferation Assay (NPC1b) (AID 2284207)
# Summary of the method: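 Proliferation of primary human neural progenitor cells: 72 h compound treatment at 37C, 5% CO2, pH 7.2-7.6, in EGF/FGF-containing medium. Readout is BrdU uptake (last 16 h) by chemiluminescent ELISA, normalised to DMSO.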
# [18] = TAMU_PeakParms_SingleDonor1434_QT: Texas A&M University (TAMU) 1.5-hr Human Induced Pluripotent Stem Cell (iPSC)-derived Cardiomyocytes Calcium (Ca+2) Flux Assay for Cardiotoxicity: QT (decay-rise ratio) (AID 2284235; active = hit-call score of the fitted dose curve at least 0.9, where 1 is the maximum)
# Summary of the method: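 iPSC-derived cardiomyocytes (single donor 1434) dosed at 0.2, 1, 10, 100 uM final in 0.5% DMSO, 90 min at 37C. Ca2+ flux fluorescence decay/rise ratio; EC05 (5% increase versus DMSO) as POD, excluding beat-arrest and severe-notch data.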
# [19] = IUF_NPC5_oligodendrocyte_differentiation_120hr: Leibniz Research Institute for Environmental Medicine (IUF) 120-hour Oligodendrocyte Differentiation Assay (NPC5) (AID 2284304; active = hit-call score of the fitted dose curve at least 0.9, where 1 is the maximum;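 also: primary human fetal neural progenitor spheres plated to migrate and differentiate; share of O4-positive cells among Hoechst nuclei found by CNN image analysis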)
# Summary of the method: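 Primary human fetal (GW 16-19) neural progenitor spheres (0.3 mm) plated on poly-D-lysine/laminin in N2 differentiation medium, exposed from day 0 for 120 h with half-medium refresh at day 3; O4-positive cells as percent of Hoechst nuclei, CNN-identified, versus DMSO.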
# [20] = TAMU_PeakParms_SingleDonor1434_Asystole: Texas A&M University (TAMU) 1.5-hr Human Induced Pluripotent Stem Cell (iPSC)-derived Cardiomyocytes Calcium (Ca+2) Flux Assay for Cardiotoxicity: Asystole (quiescence of beating) (AID 2284328; active = hit-call score of the fitted dose curve at least 0.9, where 1 is the maximum)
# Summary of the method: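 Average Ca2+-flux peak frequency (beats/s) was recorded in single-donor iPSC-derived cardiomyocytes after 90 min exposure (0.2–100 uM final, 0.5% DMSO). Asystole POD set as EC95 against DMSO, no preprocessing.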
structure (smiles),measurement,setting,value
O=[N+]([O-])O,outcome,[1],inactive
same,outcome,[2],inactive
same,outcome,[3],inactive
same,outcome,[4],inactive
same,outcome,[5],inactive
same,outcome,[6],inactive
same,outcome,[7],inactive
same,outcome,[8],inactive
same,outcome,[9],inactive
C=CC(=O)OCC(CC)CCCC (stereo not given),AC50,[10],19.4 µM (active)
same,AC50,[11],23.8 µM (active)
same,AC50,[12],47 µM (active)
CC(C)(c1cc(Cl)c(O)c(Cl)c1)c1cc(Cl)c(O)c(Cl)c1,AC50,[13],544 nM (active) and 146 nM (active)
same,AC50,[10],73.9 µM (active)
same,AC50,[11],94.3 µM (active)
same,AC50,[12],41.8 µM (active)
COc1ccc(CO)cc1,outcome,[1],inactive
same,outcome,[2],inactive
same,outcome,[3],inactive
same,outcome,[4],inactive
same,outcome,[5],inactive
same,outcome,[6],inactive
same,outcome,[7],inactive
same,outcome,[8],inactive
same,outcome,[9],inactive
Oc1ccc(C2(c3ccc(O)cc3)c3ccccc3-c3ccccc32)cc1,AC50,[1],6.88 µM (active) and 5.35 µM (active)
same,outcome,[2],inactive
same,AC50,[3],383 nM (active) and 5.33 µM (active)
same,AC50,[4],20 µM (active)
same,AC50,[5],3.59 µM (active) and 2.48 µM (active)
same,AC50,[6],3.15 µM (active) and 2.69 µM (active)
same,AC50,[7],1.41 µM (active) and 1.34 µM (active)
same,AC50,[8],5.13 µM (active) and 5.21 µM (active)
same,AC50,[9],14.3 µM (active) and 13.1 µM (active)
O=CNC(N1CCN(C(NC=O)C(Cl)(Cl)Cl)CC1)C(Cl)(Cl)Cl (stereo not given),outcome,[14],inactive
same,AC50,[15],50 µM (active)
same,outcome,[16],inactive
CC(C)CCCCCCCOP(=O)(Oc1ccccc1)Oc1ccccc1,outcome,[17],inactive
same,outcome,[18],inactive
same,AC50,[19],5.15 µM (active)
same,outcome,[20],inactive
CCCCCCCCCCCCCCCC[N+](C)(C)C,AC50,[10],13.5 µM (active)
same,AC50,[11],19.8 µM (active)
same,AC50,[12],1.56 µM (active)
CC(C)(C)C(O)C(Oc1ccc(-c2ccccc2)cc1)n1cncn1 (stereo not given),outcome,[13],inactive
same,AC50,[15],0.114 µM (active)
same,outcome,[16],inactive
CNC(=N[N+](=O)[O-])NCC1CCOC1 (stereo not given),outcome,[14],inactive
same,outcome,[17],inactive
CC1CCCC1.[C-]#[O+].[C-]#[O+].[C-]#[O+].[Mn],AC50,[18],9.92 µM (active)
O=c1c2ccccc2c(=O)c2c1cc(Cl)c1[nH]c3c([nH]c12)c(Cl)cc1c(=O)c2ccccc2c(=O)c13,AC50,[13],12.9 µM (active)
Cc1ccc(OP(=O)(Oc2ccc(C)cc2)Oc2ccc(C)cc2)cc1 (tested in a mixture with another compound),outcome,[18],inactive
same,outcome,[19],inactive
same,AC50,[20],7.7 µM (active)
CC1(C)[C@H](C(=O)O[C@H](C#N)c2cccc(Oc3ccccc3)c2)[C@@H]1C=C(Br)Br,outcome,[17],inactive
same,AC50,[19],0.729 µM (active)
same,outcome,[20],inactive
O=[N+]([O-])c1ccc(Cl)cc1,outcome,[14],inactive
CNC(=O)Oc1cc(C)c(SC)c(C)c1,AC50,[15],37.7 µM (active)
same,AC50,[16],36 µM (active)
